Source: PubChem BioAssay
Results with a measured potency or affinity are listed apart. Inconclusive results are not listed. Active and inactive are the calls of the source.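 Rule for the calls, unless noted: active = a dose-response fit showing signal loss, with half-maximal concentration no higher than twice the top tested dose; inconclusive = flat fit between 30% and 70% signal loss, or poor fit; inactive = the rest.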

Experiments:
[1] = fungal growth arrest, C. neoformans – Alamar Blue, cherry-picks, dose response (AID 686998;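 active = falling signal with fitted half-maximal potency no higher than twice the top valid tested dose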)
[2] = C. neoformans lysis by adenylate kinase leakage – AK release luminescence, cherry-picks, dose response (AID 687000;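 active = fitted dose curve reaches 40% lysis signal rise at or below the highest valid concentration tested for that sample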;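 note: luminescent detection of adenylate kinase leaking from lysed yeast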)
[3] = viability loss in HepG2 hepatoma cells – cell-based, cherry-picks, set 2, cytotoxicity control, dose response (AID 687002)
[4] = viability loss in HeLa cells – cell-based, ATP luminescence, cherry-pick samples, cytotoxicity control, dose response (AID 687004;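 active = a fitted half-maximal concentration no higher than twice the top valid tested dose, with signal falling as cells die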)

Measured: outcome

CCCNC(=O)C[C@@H]1CC[C@@H]2[C@@H](COc3ccc(NC(=O)CCC)cc3C(=O)N2C)O1
inactive: all assays above

Cc1cccc(NC(=O)C2NC(=O)CC2c2ccccc2)c1C (centres undefined)
inactive: all assays above

CC(C)NC(=O)NCC[C@@H]1CC[C@@H](NC(=O)CN(C)C)[C@@H](CO)O1
inactive: all assays above

COc1ccc(-n2ncc3c(SCC(=O)OC(C)C)ncnc32)cc1
inactive: all assays above

O=C(CSc1ncnc2c1cnn2-c1ccc(F)cc1)NC1CCCC1
inactive: all assays above

C[C@H]1CN([C@@H](C)CO)C(=O)c2cccc(N(C)C)c2O[C@@H]1CN(C)C(=O)Nc1cccc2ccccc12
inactive: all assays above

CCC(=O)N1[C@H](C(=O)Nc2ccccc2)[C@@H](CO)[C@@H]2Cn3c(ccc(-c4ccncc4)c3=O)[C@@H]21
inactive: all assays above

C[C@@H]1CN([C@H](C)CO)C(=O)c2cc(-c3cccc(F)c3)cnc2O[C@H]1CN(C)Cc1ccccc1
inactive: all assays above

O=C(c1cccc(F)c1)N1CCCCN2[C@@H](CO)[C@H](c3ccc(-c4ccncc4)cc3)[C@@H]2C1
inactive: all assays above

COc1cccc(S(=O)(=O)N(C)C[C@H]2OCc3cnnn3CCCC(=O)N([C@H](C)CO)C[C@H]2C)c1
inactive: all assays above

O=C(NCCc1ccccc1)[C@H]1[C@H](CO)[C@H]2Cn3c(cccc3=O)[C@@H]1N2C(=O)C1CCC1
inactive: all assays above

Cc1noc(C)c1NC(=O)Nc1ccc2c(c1)C(=O)N(C)[C@H]1CC[C@H](CC(=O)N[C@H]3CCN(Cc4ccccc4)C3)O[C@H]1CO2
inactive: all assays above

CCNC(=O)Nc1ccc2c(c1)C(=O)N(C)[C@@H]1CC[C@H](CC(=O)N[C@@H](C)c3ccccc3)O[C@@H]1CO2
inactive: all assays above

COCC#Cc1cnc2c(c1)C(=O)N([C@H](C)CO)C[C@H](C)[C@H](CN(C)C(=O)C1CC1)O2
inactive: all assays above

Cc1cc(C)c(NC(=O)C2CCCN2C)c(C)c1 (centres undefined)
inactive: all assays above

CNC[C@H]1Oc2c(NS(=O)(=O)c3cccs3)cccc2C(=O)N([C@H](C)CO)C[C@@H]1C
inactive: all assays above

O=C(Cc1cccs1)N1CCN(c2cccc(Cl)c2)CC1
inactive: all assays above

Cc1noc(C)c1NC(=O)N(C)C[C@@H]1Oc2ccc(NS(=O)(=O)c3cn(C)cn3)cc2CC(=O)N([C@H](C)CO)C[C@H]1C
inactive: all assays above

COc1cccc(S(=O)(=O)N2C[C@@H](O)COC[C@@H]3O[C@H](CC(=O)N4CCN(C)CC4)CC[C@H]32)c1
inactive: all assays above

C[C@@H]1CN([C@@H](C)CO)C(=O)c2cc(NC(=O)C3CCCCC3)ccc2O[C@@H](C)CCCCO[C@@H]1CN(C)C(=O)NC1CCCCC1
inactive: all assays above

Cc1ccc(S(=O)(=O)N(CC(=O)NCCSC2CCCCC2)c2ccccc2F)cc1
inactive: all assays above

O=C(C[C@@H]1CC[C@@H]2[C@H](COC[C@H](O)CN2S(=O)(=O)c2ccc(Oc3ccccc3)cc2)O1)NC1CCC1
inactive: all assays above

CCNC(=O)C[C@@H]1CC[C@H]2[C@@H](COC[C@@H](O)CN2S(=O)(=O)c2ccccc2F)O1
inactive: all assays above

C[C@H](CO)N1C[C@H](C)[C@H](CN(C)C(=O)NC2CCCCC2)OCCCC[C@H](C)Oc2ccc(NC(=O)C3CCCCC3)cc2C1=O
inactive: all assays above

COCC(=O)N1[C@H](C#N)[C@H](c2ccc(C#Cc3ccccc3F)cc2)[C@H]1CO
inactive: all assays above

CCS(CC)=NS(=O)(=O)c1ccc(NC(C)=O)cc1
inactive: all assays above

CO[C@H]1CC[C@@H]2CCOc3c(C#N)cccc3C(=O)N(C)C[C@H](OC)[C@@H](C)C(=O)N(C)C[C@@H]1O2
inactive: all assays above

O=S(=O)(NC[C@@H]1[C@@H](c2ccccc2)[C@H](CO)N1CC1CC1)c1ccccc1
inactive: all assays above

COc1cccc(S(=O)(=O)Nc2ccc3c(c2)[C@H]2C[C@H](CC(=O)NCc4cccc(F)c4)O[C@@H](CO)[C@H]2O3)c1
inactive: all assays above

O=C1CCC(C(=O)Nc2ccc(Cl)cc2)N1 (centres undefined)
inactive: all assays above

Cc1ccc(NC(=O)C2(C)CCN2C(=O)CC2CC2)cc1C (centres undefined)
inactive: all assays above

C[C@@H]1CN([C@H](C)CO)C(=O)c2cc(/C=C/c3ccccc3)cnc2O[C@@H]1CN(C)S(C)(=O)=O
inactive: all assays above

C[C@@H]1CN([C@@H](C)CO)C(=O)c2cccc(NC(=O)Nc3ccccc3)c2O[C@H]1CN(C)S(=O)(=O)c1cn(C)cn1
inactive: all assays above

Cc1ccc(C)c(NC(=O)C2(C)CCCN2C(=O)C(C)C)c1 (centres undefined)
inactive: all assays above

C[C@H]1CN([C@@H](C)CO)C(=O)c2cccc(NS(C)(=O)=O)c2O[C@H]1CN(C)C(=O)Nc1ccc2c(c1)OCO2
inactive: all assays above

Cc1cc(C)c(NC(=O)C2CCCCN2C)c(C)c1 (centres undefined)
inactive: all assays above

COc1ccccc1CNC(=O)C[C@@H]1C[C@H]2c3cc(NC(=O)Nc4ccccc4F)ccc3O[C@H]2[C@@H](CO)O1
inactive: all assays above

CCC(=O)N(C)C[C@H]1Oc2cc(C#CC(C)(C)O)ccc2S(=O)(=O)N([C@H](C)CO)C[C@@H]1C
inactive: all assays above

O=C(C[C@H]1CC[C@@H](NC(=O)c2ccc3c(c2)OCO3)[C@@H](CO)O1)NCc1ccc(F)cc1
inactive: all assays above

COCCNC(=O)C[C@H]1CC[C@@H]2[C@H](COC[C@H](O)CN2S(=O)(=O)c2ccccc2C)O1
inactive: all assays above

C[C@@H]1CCCCO[C@@H](CN(C)CC2CCCCC2)[C@@H](C)CN([C@@H](C)CO)C(=O)c2cc(NS(=O)(=O)c3ccccc3)ccc2O1
inactive: all assays above

C[C@@H]1CN([C@@H](C)CO)S(=O)(=O)c2ccc(C#Cc3ccc(F)cc3)cc2O[C@H]1CN(C)C(=O)NC1CCCC1
inactive: all assays above

C[C@@H]1CN([C@@H](C)CO)C(=O)c2cc(NS(=O)(=O)c3cn(C)cn3)ccc2O[C@@H](C)CCCCO[C@H]1CN(C)C
inactive: all assays above

COCC(=O)N(C)C[C@@H]1Oc2ncc(C#CCC3CCCC3)cc2C(=O)N([C@H](C)CO)C[C@H]1C
inactive: all assays above

Cc1cccc(C)c1NC(=O)CN1CCCC1
inactive: all assays above

Cc1noc(C)c1NC(=O)Nc1ccc2c(c1)C(=O)N([C@H](C)CO)C[C@H](C)[C@H](CN(C)CC1CCCCC1)O2
inactive: all assays above

CC(C)NC(=O)Nc1cccc2c1O[C@@H](CN(C)C(=O)Nc1ccccc1)[C@@H](C)CN([C@@H](C)CO)C2=O
inactive: all assays above

O=C(C[C@H]1C=C[C@H](NC(=O)Nc2cc(F)ccc2F)[C@@H](CO)O1)NCCCN1CCOCC1
inactive: all assays above

Cc1ccc(S(=O)(=O)N(C)C[C@@H]2Oc3ccc(NS(=O)(=O)c4ccc(Cl)cc4)cc3CC(=O)N([C@@H](C)CO)C[C@@H]2C)cc1
inactive: all assays above

C[C@@H](O)C#Cc1ccc([C@@H]2[C@H](CO)N3CCCCN(CC4CC4)C[C@@H]23)cc1
inactive: all assays above

C[C@@H]1CCCCO[C@@H](CN(C)Cc2ccc(C(F)(F)F)cc2)[C@@H](C)CN([C@@H](C)CO)C(=O)c2cc(NS(=O)(=O)c3cn(C)cn3)ccc2O1
inactive: all assays above
